# In the supplement of paper PMC12340641:
# Where a name gives a salt, the structure may show the parent alone. ± gives the standard deviation of the averaged measurements.
# Target: IKZF1 (dCK*-IKZF1 fusion in HEK293FT) (UniProt Q13422)
# Assay: inhibition of IKZF1 HTRF signal (DMSO = 0%, pomalidomide 10 uM = 100%); higher = lower IKZF1 protein level
# Settings: compound concentration: 5 uM, overnight (~20 h)
# Outline: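 For percent inhibition of IKZF1 signal, each plate was normalised to vehicle and to a reference degrader. Cells were HEK293FT stably expressing an IKZF1 fusion, plated at 2000/well in 384-well format and treated overnight at 37 °C with 5 μM compound, one well each. Lysates were probed overnight with a commercial HTRF total-IKZF1 antibody kit, with the 665/620 nm ratio background-subtracted and vehicle and degrader fixed at 0% and 100%.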
# IKZF1 (dCK*-IKZF1 fusion in HEK293FT), sequence (Q13422 whole entry, looked up, the tested form may be a part): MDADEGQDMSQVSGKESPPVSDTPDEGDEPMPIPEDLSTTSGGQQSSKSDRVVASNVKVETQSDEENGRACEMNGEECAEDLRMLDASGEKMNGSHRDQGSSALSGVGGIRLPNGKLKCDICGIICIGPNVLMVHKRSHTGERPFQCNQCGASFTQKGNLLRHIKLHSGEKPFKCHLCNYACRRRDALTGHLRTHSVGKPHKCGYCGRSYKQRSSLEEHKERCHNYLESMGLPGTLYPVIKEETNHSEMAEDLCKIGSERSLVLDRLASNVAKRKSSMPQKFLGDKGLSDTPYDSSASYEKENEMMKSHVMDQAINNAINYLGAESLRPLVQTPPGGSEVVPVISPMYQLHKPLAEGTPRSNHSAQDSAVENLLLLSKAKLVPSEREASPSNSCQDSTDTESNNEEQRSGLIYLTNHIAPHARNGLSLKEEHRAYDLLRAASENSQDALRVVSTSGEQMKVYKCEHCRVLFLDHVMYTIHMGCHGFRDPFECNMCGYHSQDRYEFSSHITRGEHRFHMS
row,Structure (SMILES),inhibition of IKZF1 HTRF signal
1,CNCCC(Oc1ccc(C(F)(F)F)cc1)c1ccccc1 (stereo unspecified),-36.8%
2,Oc1cc(O)c2cc(O)c(-c3cc(O)c(O)c(O)c3)[o+]c2c1 [delphinidin],43.4%
3,C[n+]1c2cc(N)ccc2cc2ccc(N)cc21.Nc1ccc2cc3ccc(N)cc3nc2c1 [Acriflavine hydrochloride],6.76%
4,CN1CCC(=C2c3ccccc3Sc3ccccc32)CC1,-29.9%
5,COc1ccc(NS(=O)(=O)c2ccc(N)cc2)nn1,-33.3%
6,COc1ccc(CCN(C)CCc2ccc(OC)c(OC)c2)cc1OC,-8.39%
7,C=CC[C@@H]1/C=C(\C)C[C@H](C)C[C@H](OC)[C@H]2O[C@@](O)(C(=O)C(=O)N3CCCC[C@H]3C(=O)O[C@H](/C(C)=C/[C@@H]3CC[C@@H](O)[C@H](OC)C3)[C@H](C)[C@@H](O)CC1=O)[C@H](C)C[C@@H]2OC [Tacrolimus],-32.9%

# Tested on: HEK293FT dCK*-only
# Assay: relative growth in counter assay (no AraC = 100%, AraC + DMSO = 0%); higher = more growth rescue independent of IKZF1
# Settings: compound concentration: 5 uM; AraC concentration: 0.3 uM; overnight pretreatment + 4 days AraC
# Outline: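 HEK293FT cells carrying only an engineered kinase construct were plated at 300 per well (384-well) and given 5 μM compound 2 h later. Following overnight at 37 °C, a nucleoside suicide substrate (0.3 μM) plus medium was added for 4 days. Hoechst 33342-stained nuclei were imaged and counted on day 5, with 100% assigned to wells without suicide substrate and 0% to substrate plus vehicle on each plate.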
row,Structure (SMILES),relative growth in counter assay
1,Cn1c(NCCN(CCO)CCCc2ccc([N+](=O)[O-])cc2)cc(=O)n(C)c1=O [nifekalant],-3.87%
2,O=C1c2ccccc2-c2n[nH]c3cccc1c23 [pyrazolanthrone],-9.29%
3,O=C(OC)C1=C(C)NC(C)=C(C(OCCCN3CCC(C4=CC=CC=C4)(C5=CC=CC=C5)CC3)=O)[C@@H]1[C@]2=CC=CC([N+]([O-])=O)=C2 [dexniguldipine],-15.1%
4,C=CC(=O)c1ccc2ccccc2c1 [JAK3-inhibitor-V],-15.1%
5,COc1cc(/C=C/C(=O)CC(=O)/C=C/c2ccc(O)c(OC)c2)ccc1O [Curcumin],-25.9%
6,CC(=NNc1nnc2c(n1)[nH]c1c(C)cccc12)c1ccccn1,-31.6%
7,C=C1C(=O)O[C@H]2[C@H]1CC/C(C)=C/CC[C@@]1(C)O[C@@H]21 [parthenolide],-33%
8,COc1cccc2c1C(=O)c1c(O)c3c(c(O)c1C2=O)C[C@@](O)(/C(CO)=N/NC(=O)CCCCCN1C(=O)C=CC1=O)C[C@@H]3O[C@H]1C[C@H](N)[C@H](O)[C@H](C)O1 [Aldoxorubicin],-35.5%
9,C=C1/C(=C\C=C2/CCC[C@]3(C)[C@@H]([C@H](C)/C=C/C=C/C(O)(CC)CC)CC[C@@H]23)C[C@@H](O)C[C@@H]1O [Seocalcitol],14.2%
10,CC[C@]1(O)C[C@H]2CN(CCc3c([nH]c4ccccc34)[C@@](C(=O)OC)(c3cc4c(cc3OC)N(C)[C@H]3[C@@](O)(C(=O)OC)[C@H](OC(C)=O)[C@]5(CC)C=CCN6CC[C@]43[C@@H]65)C2)C1 [Vinblastine Sulfate],-33.4%
11,Oc1ccc(Cl)c2cccnc12,-6.2%
12,C=CCc1ccc(O)c(-c2cc(CC=C)ccc2O)c1 [Magnolol],-9.5%
13,CO[C@H]1CC(O[C@@H]2/C(C)=C/C[C@@H]3C[C@@H](C[C@]4(CC[C@H](C)[C@@H](C5CCCCC5)O4)O3)OC(=O)[C@@H]3C=C(C)/C(=N/O)[C@H]4OC/C(=C\C=C\[C@@H]2C)[C@]43O)O[C@@H](C)C1O (stereo partly specified),10.4%
14,O=C1N(c2ccccc2)c2ccccc2C1(Cc1ccncc1)Cc1ccncc1 [linopirdine],-2.22%
15,COC(=O)Nc1nc2ccc(Sc3ccccc3)cc2[nH]1,-32.4%
16,Cc1cc(NC(=O)C(c2ccccc2)N2CCCc3ccccc32)no1 (stereo unspecified),-9.71%
17,COc1ccc(Cl)cc1C(=O)NCCc1ccc(S(=O)(=O)NC(=O)NC2CCCCC2)cc1,-0.06%
18,Clc1ccccc1C(c1ccccc1)(c1ccccc1)n1ccnc1 [Clotrimazole],11.9%
19,CN(C)c1ccc(C(=C2C=CC(=[N+](C)C)C=C2)c2ccc(N(C)C)cc2)cc1,-35.1%
20,Cc1nc(-c2cccnc2)sc1C(=O)Nc1ccccc1-c1cn2c(CN3CCOCC3)csc2n1,-2.87%

row,Structure (SMILES),relative growth in counter assay
1,CO[C@H]1/C=C/O[C@@]2(C)Oc3c(C)c(O)c4c(O)c(c(/C=N/N5CCN(C)CC5)c(O)c4c3C2=O)NC(=O)/C(C)=C\C=C\[C@H](C)[C@H](O)[C@@H](C)[C@@H](O)[C@@H](C)[C@H](OC(C)=O)[C@@H]1C,12.9%
2,COc1ccc(CN2CCN(C(c3ccc(F)cc3)c3ccc(F)cc3)CC2)c(OC)c1OC,1.19%
3,Nc1nc(N)c2nc(-c3cccc(O)c3)cnc2n1,-10.5%
4,CCc1nc(N)nc(N)c1-c1ccc(Cl)cc1 [Pyrimethamine],3.76%
5,COc1cnc(NS(=O)(=O)c2ccc(N)cc2)nc1,-10.1%
6,CC(=O)Oc1ccccc1C(=O)Nc1ncc([N+](=O)[O-])s1 [Nitazoxanide],-4.25%
7,S=C(NCc1ccc2c(c1)OCO2)N1CCN(c2ncnc3c2oc2ccccc23)CC1 [Amuvatinib (MP-470)],-17.4%
8,O=C(Nc1ccc2[nH]ccc2c1)c1ccccc1,-3.62%
9,Cc1ccc(S(=O)(=O)N/N=C/c2cc(Br)ccc2O)cc1,-14 ± 4.4%
10,COc1cc([C@@H]2c3cc4c(cc3[C@@H](O[C@@H]3O[C@@H]5CO[C@@H](C)O[C@H]5[C@H](O)[C@H]3O)[C@H]3COC(=O)[C@H]23)OCO4)cc(OC)c1OP(=O)(O)O [Etoposide phosphate],-33.9%
11,O=C1Nc2ccc(Cl)cc2[C@@](C#CC2CC2)(C(F)(F)F)O1 [Efavirenz],3.1%
12,O=c1[nH]c(=O)n([C@H]2C[C@H](O)[C@@H](CO)O2)cc1F [Floxuridine],-29.6%
13,CNCCC(Oc1ccc(C(F)(F)F)cc1)c1ccccc1 (stereo unspecified),6.85%
14,Oc1cc(O)c2cc(O)c(-c3cc(O)c(O)c(O)c3)[o+]c2c1 [delphinidin],-7.27%
15,C[n+]1c2cc(N)ccc2cc2ccc(N)cc21.Nc1ccc2cc3ccc(N)cc3nc2c1 [Acriflavine hydrochloride],-35.7%
16,CN1CCC(=C2c3ccccc3Sc3ccccc32)CC1,-4.99%
17,COc1ccc(NS(=O)(=O)c2ccc(N)cc2)nn1,-4.98%
18,COc1ccc(CCN(C)CCc2ccc(OC)c(OC)c2)cc1OC,5.51%
19,C=CC[C@@H]1/C=C(\C)C[C@H](C)C[C@H](OC)[C@H]2O[C@@](O)(C(=O)C(=O)N3CCCC[C@H]3C(=O)O[C@H](/C(C)=C/[C@@H]3CC[C@@H](O)[C@H](OC)C3)[C@H](C)[C@@H](O)CC1=O)[C@H](C)C[C@@H]2OC [Tacrolimus],18.6%
